# In PubChem BioAssay AID504332 (National Center for Advancing Translational Sciences (NCATS), 2011):
# In all, about 350,000 compounds went through this assay and about 31,000 (8.9%) were called active. Not shown: some 15% with an inconclusive outcome. The call rests on the fitted dose curve; in most records, active means well fitted inhibition curve with a large enough effect; inconclusive means small, poorly fitted or top-dose-only effect; inactive means no such curve, though single readings can be large or run the other way. The entries come from a sample that favours actives as a whole. Where a call stands in place of a potency, no number is given.
# Target: Histone-lysine N-methyltransferase EHMT2 (Homo sapiens) (UniProt Q96KQ7)
# Assay: qHTS Assay for Inhibitors of Histone Lysine Methyltransferase G9a; further: nearly all actives have a fitted effect of over 75% in size
# Details: G9a H3K9 monomethylation, AlphaScreen, 2 h; series mostly up to 59 µM
# From the text: Methylated lysines, on the N-terminal tails of histone proteins serve as epigenetic markers to recruit factors that can then modify local chromatin structure to lead to functional consequences. G9a and other members of the SUV39 family of the SET domain-containing superfamily of histone lysine methyltransferases (HMT) have been identified to specifically methylate Lys9 of histone H3 (H3K9). G9a catalyzes the mono- and di-methylation of H3K9 in mammalian euchromatic regions, where the resulting H3K9me2 is indicative of transcriptional repression. […] The inhibition of G9a will result in transcriptional activation and work synergistically with DNA methyltransferase and histone deacetylase inhibitors, to kill cancer cells. This qHTS assay for identification of G9a inhibitors is a chemiluminescence based AlphaScreen (PerkinElmer). Methylation of biotinylated-histone peptide is measured through specific antibody-based detection, in conjunction with streptavidin-coated donor and anti-IgG antibody-coated acceptor beads. The method is particularly well suited for detection of inhibitors acting by the desired histone peptide competitive mechanism and is applicable to testing other HMTs. Although AlphaScreen has significant advantages with its utility in a variety of epigenetic target assays, the primary screening data provided in this deposition should be used with caution due to the prevalence of screening artifacts. An AlphaScreen counterscreen is highly recommended to be run against any putative actives to eliminate non specific artifacts. Alternatively, one can use other AlphaScreen assays in PubChem to filter out promiscuous hits. Quinn et al. A chemiluminescence-based method for identification of histone lysine methyltransferase inhibitors. Mol Biosyst 6(5): 782-8. 2010. PMID: 20567762 [2] Baell,Holloway. New substructure filters for removal of pan assay interference compounds (PAINS) from screening libraries and for their exclusion in bioassays. J Med Chem. 53(7):2719-40. 2010. PMID: 20131845 NIH Molecular Libraries Probe Production Network [MLPCN] NIH Chemical Genomics Center [NCGC] Structural Genomics Consortium (SGC) NIH Grant: 5U54 MH084681-02
# To each well of a 1,536w plate, 2ul of HMT enzyme (final 20nM) were added, using a nanoliter dispenser. The G9a- and GLP-inhibitor BIX-01294 (CID: 25150857) are used as an intraplate control, with a 16-point titration in duplicate. A Kalypsys pin-tool transferred 23nl of library compound solution in DMSO to each well. Following a 15 min incubation of enzyme with compounds at room temperature, 1ul mixture of b-H3K9 peptide substrate (final 500nM) and SAM cofactor (final 20uM) were added. Reactions were allowed to proceed at room temperature for 2 hours. Methylated b-H3K9 peptide product was detected with 0.5 ug/mL rabbit polyclonal anti-monomethyl histone H3K9 antibody (Abcam Inc., Cambridge, MA) and 20 ug/mL each streptavidin-coated donor and anti-rabbit IgG acceptor AlphaScreen beads. Antibody and beads were added in a 1ul dispense, for a final volume of 4ul, and plates were incubated, protected from the light, for 10 min at room temperature. Microplates were then read on an EnVision multilabel plate reader using the 1,536 plate HTS AlphaScreen aperture (excitation time 80 ms, measurement time 240 ms).
# Potency means the concentration at half of the fitted maximal effect.
# Chain of Histone-lysine N-methyltransferase EHMT2 (Homo sapiens) (Q96KQ7 913-1193 limits assumed): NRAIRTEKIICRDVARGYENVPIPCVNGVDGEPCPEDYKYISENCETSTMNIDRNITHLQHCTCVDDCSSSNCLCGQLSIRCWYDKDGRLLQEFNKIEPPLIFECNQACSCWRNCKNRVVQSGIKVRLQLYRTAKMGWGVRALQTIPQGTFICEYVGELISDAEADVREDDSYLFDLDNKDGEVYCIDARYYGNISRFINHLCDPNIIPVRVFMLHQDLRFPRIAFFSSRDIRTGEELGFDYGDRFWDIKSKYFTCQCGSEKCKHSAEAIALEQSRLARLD
SMILES,Potency,"activity, negative = inhibition"
COc1cccc(NC(=O)CSC2=Nc3ccccc3C3=NC(CC(=O)NC4CCCCC4)C(=O)N23)c1 (stereo not given),inactive,
O=C(Nc1ccccc1N1CCCCC1)c1ccc2nccnc2c1,inactive,
CCN(CCCNC(=O)c1cc(Nc2ccc(OC)cc2)nc2ccccc12)c1cccc(C)c1,inactive,
N#Cc1c(-c2ccccc2)cc(-c2ccccc2)nc1SCC(=O)O,11.2 µM (active),
COc1ccc(Nc2oc(-c3ccccc3Cl)nc2C#N)cc1,inactive,
O=C(CSc1nc2c(c(=O)[nH]1)CN(Cc1ccc3c(c1)OCO3)CC2)Nc1cc(F)ccc1F,inactive,
COc1cccc(NC(=O)CC2C(=O)NCCN2C(=S)Nc2ccc(F)cc2)c1 (stereo not given),inactive,
Cc1ccc(Nc2nc(CSc3nnc(-c4ccncc4)n3-c3ccccc3C)cs2)cc1,44.7 µM (active),
COc1ccc(C(=O)Nc2ccc(N3CCC(C)CC3)cc2)cc1Br,inactive,
COc1ccc(N2CCN(c3ccc([N+](=O)[O-])nc3)CC2)cc1,inactive,
CC(C)c1ccc(N(C(=O)c2ccco2)C(C(=O)NC2CCCC2)c2cccnc2)cc1 (stereo not given),inactive,
O=C(Cc1ccc(Cl)cc1)NCc1nc(-c2ccccc2)no1,inactive,
CC(=O)Nc1nc2ccccc2n1Cc1ccc(C)cc1,inactive,
COc1cccc(/C=C2\C=C(c3ccc(C)cc3)OC2=O)c1OC(C)=O,,-18.6% [at 102 µM] (inactive)
Cc1cc(C(=O)OCC(=O)N2c3ccccc3NC(=O)C2(C)C)c(C)n1-c1ccccc1,inactive,
COc1ccc(NC(=O)c2sc(N)nc2-c2ccccc2)cc1,inactive,
COc1cc(NC(=S)NCc2ccco2)c(OC)cc1Cl,50.1 µM (active),
O=S(=O)(Nc1cccc(-c2ccc(N3CCOCC3)nn2)c1)c1ccc(Cl)c(Cl)c1,inactive,
Cc1nnc(NC(=O)Nc2ccc(Cl)c(Cl)c2)s1,inactive,
CCSc1nc(O)c(C(c2cccc(OC)c2)c2c(O)nc(SCC)[nH]c2=O)c(=O)[nH]1,70.8 µM (active),
COc1ccc(C/C(C)=N/NC(=O)c2ccncc2)cc1,inactive,
CCOc1ccc2nc(N(CCCN(C)C)C(=O)c3ccc(C(=O)c4ccccc4)cc3)sc2c1,44.7 µM (active),

SMILES,Potency,"activity, negative = inhibition"
CCOC(=O)C1CCN(S(=O)(=O)c2cc(F)ccc2OC)CC1,inactive,
O=c1[nH]c(-c2cccs2)nc2ccccc12,inactive,
COC(=O)C1=C(C)N(C(C)c2ccccc2)C(=O)/C1=C\c1ccco1 (stereo not given),35.5 µM (active),
CN1CCN(C2(CNC(=O)COc3ccc(C(C)(C)C)cc3)CCCCC2)CC1,inactive,
O=C(COc1ccc(Cl)cc1[N+](=O)[O-])N1CCCCC1,inactive,
COc1ccc(C(CC(=O)Nc2ccc(C)cc2)NC(=O)C(F)(F)F)cc1 (stereo not given),79.4 µM (active),
COc1ccc(CNC(=O)COC(=O)CCS(=O)(=O)c2ccc(C)cc2)cc1OC,inactive,
Cc1ccc(/C([O-])=C(/C(=S)NCc2ccco2)[n+]2ccccc2)cc1[N+](=O)[O-],39.8 µM (active),
CCCOc1ccc(-c2c(C(=O)N/N=C/c3ccco3)nnn2-c2nonc2N)cc1,inactive,
Cc1cc(OCCN2CCCC2)ccc1C(C)C,8.91 µM (active),
COc1cccc(/C=C/C(=O)OCC(=O)N2CCN(c3ccccc3)CC2)c1,,-4.22% [at 12.7 µM] (inactive)
Cc1sc2c(c1C)c(=O)n(-c1ccccc1)c(=O)n2CC(=O)NCC1CCCO1 (stereo not given),inactive,
Cc1oc2c(c1C(=O)N1CCOCC1)C(=O)c1ccccc1C2=O,inactive,
Cc1cc(OCC(=O)N2CCN(c3ncccn3)CC2)ccc1Cl,,24.5% [at 102 µM] (inactive)
Clc1ccc(CSc2nnc(/C=C/c3ccccc3)o2)c(Cl)c1,inactive,
Cc1ccc(C)c(NC(=O)COC(=O)Cn2c(C)csc2=O)c1,,-17% [at 102 µM] (inactive)
O=C(CCS(=O)(=O)c1ccccc1)NC1CCCC1,,-7.56% [at 102 µM] (inactive)
O=C(NCCC1=CCCCC1)c1ccc2c(c1)N(Cc1ccccc1F)C(=O)c1ccccc1S2(=O)=O,inactive,
CCn1c(SCC(=O)NCc2ccco2)nnc1-c1ccc(N)cc1,inactive,
CCC(C)N(C(=O)CSc1nnnn1-c1ccccc1OC)C1CCS(=O)(=O)C1 (stereo not given),inactive,
O=C(O)CCC(=O)Nc1ccc(N2CCOCC2)cc1,inactive,
COc1cccc(-n2c(=S)sc3c(=O)n(-c4ccccc4C)c(SCC(=O)O)nc32)c1,inactive,

SMILES,Potency,"activity, negative = inhibition"
O=C(c1ccncc1)c1ccc([N+](=O)[O-])cc1,,-22.8% [at 102 µM] (inactive)
CCOC(=O)C1=C(N)N(c2ccc(C)cc2)C2=C(C(=O)CCC2)C1c1cccs1 (stereo not given),inactive,
COc1ccc(Nc2nnc(C)c3ccccc23)cc1,inactive,
CC(C)C(=O)Nc1c2c(nn1-c1ccccc1)CSC2,inactive,
Cc1ccc2nc(NC(=O)C3CSC4(C)CCC(=O)N34)sc2c1 (stereo not given),39.8 µM (active),
CCOC(=O)c1c(-c2ccccc2)oc2cc(Br)c(O)cc12,inactive,
O=S(=O)(Nc1ccc(-n2cnnn2)cc1)c1ccc(Cl)cc1,inactive,
COC(=O)CN1C(=O)CSc2ccc(S(=O)(=O)Nc3cc(C)ccc3C)cc21,inactive,
CC(C)(C)C(=O)c1cnc(Nc2ccccc2)s1,inactive,
COc1ccc(CNC(=O)c2ccc(NC(=O)N3CC4CCCN4c4ccccc43)cc2)cc1 (stereo not given),7.08 µM (active),
COc1ccc(OCC(=O)NNC(=O)c2ccc(-c3ccccc3)cc2)cc1,79.4 µM (active),
Cc1ccc2c(c1)N(C(=O)CCC(=O)NCc1ccccc1F)CC(C)O2 (stereo not given),inactive,
CC(=O)Nc1ccc(S(=O)(=O)N2CCN(c3ccc([N+](=O)[O-])c(NCCN4CCOCC4)c3)CC2)cc1,70.8 µM (active),
CCN(CC)S(=O)(=O)c1ccc(N2CCOCC2)c(C(=O)O)c1,inactive,
Cc1ccc(-n2c3nc(=O)[nH]c(=O)c-3cc3c(Cl)cccc32)cc1,inactive,
O=C(Cn1cnc2c(oc3ccccc32)c1=O)Nc1ccc(OC(F)(F)F)cc1,inactive,
O=C(/C=C/c1ccccc1)N1CCN(Cc2cc(=O)n3nc(-c4ccccc4F)sc3n2)CC1,inactive,
O=C(Nc1ccc2c(c1)nc1n2CCCCC1)c1cc(S(=O)(=O)N2CCOCC2)ccc1Cl,inactive,
CCOc1cc(/C=C2\SC(N3CCCC(C)C3)=NC2=O)ccc1O (stereo not given),,8.33% [at 102 µM] (inactive)
CCCCN(C(=O)C(CCSC)N1C(=O)c2ccccc2C1=O)c1c(N)n(CCC)c(=O)[nH]c1=O (stereo not given),,17.2% [at 12.7 µM] (inactive)
CCc1ccc(C(=O)COC(=O)c2ccco2)cc1,inactive,
